Bioassay records (PubChem)
An excerpt weighted towards active compounds, which were near 3% of everything screened.
12-LOX inh = blocks human arachidonate 12S-lipoxygenase | Potency, µM (top dose mostly 108 µM), hits mostly inhibitors | 580,000 compounds, 1.1% hits | P18054 | purified 12hLO, xylenol orange hydroperoxide absorbance | AID 1671190
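Purified human 12hLO (150 nM final) in 25 mM Hepes, 0.01% Triton X-100, pH 7.0 was preincubated 15 min at room temperature with compound. Then 40 uM arachidonic acid was added, 30 min. Hydroperoxide was read by Fe-XO absorbance ratio 573/405 nm.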
PLK1 PBD inh = blocks phosphopeptide binding to human PLK1 polo-box domain; P53350; Plk1 PBD binding of FITC phosphopeptide, fluorescence polarization; Potency, µM, usual class: inhibitors; 360,000 compounds, 2.8% hits; note: series mostly up to about 57 µM; nearly all actives have a fitted effect of over 65% in size
GCN5L2 inh = GCN5L2 (KAT2A) acetyltransferase inhibition; Q92830; GCN5L2 HAT assay, ThioGlo1 CoA-SH fluorescence; Potency, µM (series often up to 58.9 µM), usual class: inhibitors; 390,000 compounds, 0.21% hits; AID 504327
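Free CoA generated was detected with ThioGlo1 (50uM) fluorescence at Ex340nm/Em540nm, read immediately and after 20 min at room temperature. Enzyme, 20 nM in HEPES pH 7.5 buffer, saw compounds 15 min before adding 75uM H3(1-25) peptide and 70uM acetyl-CoA.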
VDR inh = vitamin D3 receptor (human) inhibition. VDR-SRC2-3 peptide fluorescence polarization, 2 h. P11473. Potency, µM, usual class: inhibitors. 400,000 compounds, 0.93% hits
Target sequence (P11473 whole entry, looked up): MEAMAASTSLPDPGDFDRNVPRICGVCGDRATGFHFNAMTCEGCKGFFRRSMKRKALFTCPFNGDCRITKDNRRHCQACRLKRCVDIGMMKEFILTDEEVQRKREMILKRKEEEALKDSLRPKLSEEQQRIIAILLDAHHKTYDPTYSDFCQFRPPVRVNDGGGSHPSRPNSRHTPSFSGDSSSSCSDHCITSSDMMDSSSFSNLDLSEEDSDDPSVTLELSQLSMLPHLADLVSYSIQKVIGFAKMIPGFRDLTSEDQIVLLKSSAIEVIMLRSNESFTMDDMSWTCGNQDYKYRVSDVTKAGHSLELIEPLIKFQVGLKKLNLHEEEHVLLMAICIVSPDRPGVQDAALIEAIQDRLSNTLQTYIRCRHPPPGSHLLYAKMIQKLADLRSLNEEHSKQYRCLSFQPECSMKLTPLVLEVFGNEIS
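Two reagent solutions held at 4 deg C in the dark were dispensed, compounds pinned at 23 nl, and the mixture incubated 2 h at room temperature. Read-out: fluorescence polarization of VDR–SRC2-3 peptide binding.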
Hits are given with their value; i = inactive; ? = inconclusive; nt = not tested or not shown; [ ] = dose if it differs, or a comment. Calls come from the whole dose curve; as a rule, active = well fitted curve in the direction sought with a large enough effect; inconclusive = small, poorly fitted or top-dose-only effect, or another doubt; inactive = no such curve, though single readings can be large; an effect the other way counts as inactive or inconclusive.

SMILES	12-LOX inh	PLK1 PBD inh	GCN5L2 inh	VDR inh
O=C1NC(=Nc2ccccc2Cl)S/C1=C\c1cc([N+](=O)[O-])ccc1O	32µM	i	i	?
CCOc1ccc(-c2cc(-c3nc(-c4cccnc4)no3)[nH]n2)cc1	i	nt	nt	nt
Cc1cc(-c2nnc3sc(C4CCCCC4)nn23)n[nH]1	i	27µM	i	i
COc1ccc(NC2=C(Cl)C(=O)N(c3ccccc3)C2=O)c(OC)c1	i	?	i	i
CCC(=O)Nc1ccc2c(c1)nc(CN1CCN(C(C)=O)CC1)n2C	?	i	32µM	i
N#Cc1ccc(C(=O)/C=C/c2cc3ccccc3nc2N2CCOCC2)cc1	11µM	nt	nt	nt
O=C(COc1ccc(F)cc1)N1CCC2(CC1)NC(=O)N(c1ccc(F)cc1)N2	2.51µM	nt	nt	nt
Cc1ccc(Sc2cc(NCCCO)c([N+](=O)[O-])c3nonc23)cc1	i	23.8µM	i	?
CCCCn1c(-c2sccc2C)n[nH]c1=S	40µM	i	i	i
CCCCc1ccc(NC(=S)NCc2cccc(OC)c2)cc1	?	i	i	i
O=C(O)c1ccc(NC2(C(=O)O)CCCC2)cc1	14µM	i	nt	i
CCOc1ccc(/C=C/C(=O)c2cccs2)cc1	nt	nt	i	22.4µM
Cc1ccc(CNc2nc3ccccc3nc2NS(=O)(=O)c2ccccc2)cc1	i	nt	nt	nt
Cc1nc2cc(NC(=O)c3ccccc3Cl)ccc2o1	i	nt	nt	nt
COC(=O)C(=Nc1ccccc1)/C(C(=O)C(=O)N(C)c1ccccc1)=C(\O)c1ccccc1	12.6µM	i	i	i
CCNC(=S)Nc1ccc(N(c2ccccc2)C(C)C)cc1	i	?	i	i
CSc1ccc(/C=C/C(=O)Nc2ccccc2-c2cccs2)cc1	i	nt	nt	nt
COc1ccc(-c2cc(-c3ccccc3)nc3c2COc2ccccc2-3)cc1	i	nt	i	i
Cc1cccc2c(=O)c(-c3ccc4c(c3)OCO4)c(NC(=O)c3ccco3)oc12	i	24µM	i	i
Cc1nc2c(C(=O)NCc3ccccc3)c[nH]n2c(=O)c1Cl	i	?	i	i
CCOc1ccc(-n2nnc3c(=O)n(Cc4nc(-c5ccc(SC)cc5)no4)cnc32)cc1	i	nt	nt	nt
CCCCN(C(=O)c1ccc(-c2ccc(Cl)cc2)o1)c1c(N)n(CCCC)c(=O)[nH]c1=O	?	i	i	71µM
CSc1ccc(CNC(=O)CCn2c(=O)c3cccn3c3ccc(F)cc32)cc1	i	nt	i	i
C=C1CC(Cn2cc(Br)c(=O)[nH]c2=O)(c2ccc(-c3ccccc3)cc2)OC1=O (stereo not given)	?	23.8µM	nt	?
CCCn1nc(C(=O)Nc2ccc(OCCN(CC)CC)cc2)c2ccccc2c1=O	i	nt	nt	nt
SMILES	12-LOX inh	PLK1 PBD inh	GCN5L2 inh	VDR inh
Cc1cc(C)c(NC(=O)CN(C2CCCCC2)C2CCCCC2)c(C)c1	i	i	i	i
CCN(CC)c1ccc(N=Cc2ccc(N(CC)CC)cc2O)cc1	?	i	i	50.1µM
CC(=O)c1ccc(N2CCN(C(=O)c3csc(-c4ccc(Cl)cc4)n3)CC2)cc1	i	nt	nt	nt
Cc1cc2ccccc2n1CC(=O)Nc1ccc(OCC(N)=O)cc1	i	nt	nt	nt
C/C(=N\OC(=O)c1ccccc1Br)c1ccc(C)cc1	i	nt	nt	nt
N#C/C(=C/c1cccn1-c1cccc(C(=O)O)c1)c1ccc(Cl)cc1	45µM	30µM	i	?
CCOC(=O)C(C(=O)OCC)C(C(=O)OCC)N1CCOCC1 (stereo not given)	i	24µM	i	40µM
Cc1c(-c2ccccc2)oc2c(C(=O)OCC(=O)NC3CCC(C)CC3)cccc2c1=O (stereo not given)	i	nt	nt	nt
COc1cccc(Oc2c(C)oc3cc(OCC(N)=O)ccc3c2=O)c1	i	nt	nt	nt
COc1ccc(-c2c(C)oc3cc(OCC#N)ccc3c2=O)cc1OC	i	nt	nt	nt
CC(C)C(NC(=O)c1c(F)cccc1F)C(=O)NCc1cnn(-c2ccccc2)c1 (stereo not given)	i	nt	nt	nt
Cc1cc(C)cc(N(CC(=O)N2CCN(c3ccccc3)CC2)S(=O)(=O)c2c(C)noc2C)c1	i	24µM	i	i
O=C(CN1CCN(S(=O)(=O)c2ccc(Br)cc2)CC1)N/N=C/c1ccc(Br)s1	i	23.8µM	i	i
Cc1c(-c2ccc(O)cc2)nn(-c2ccc(O)cc2)c1-c1ccc(OCCN2CCCCC2)cc1	20µM	nt	i	i
CCn1nc(C(=O)Nc2ccc3c(c2)OCCO3)c2ccccc2c1=O	i	i	nt	nt
COc1ccc(NC(=O)c2ccccc2F)cc1Cl	i	i	i	i
CC1CC(C)CN(C(=O)COC(=O)Cc2ccc(Br)cc2)C1 (stereo not given)	i	29.9µM	i	i
CCC/C=C1/CCCOC(C(=O)NCc2ccc(C)o2)(C(F)(F)F)C1 (stereo not given)	i	?	i	50µM
Cc1ccccc1NC(=O)N1CCN(C(=O)c2nsc3ccccc23)CC1	i	nt	nt	nt
CC(=C\c1ccccc1)/C=C1/SC(=S)N(C(C(=O)O)C(C)C)C1=O (stereo not given)	45µM	30µM	?	?
O=C(Cn1nc(Cc2ccncc2)c2ccccc2c1=O)Nc1ccc(Oc2ccccc2)cc1	i	nt	nt	nt
Cc1c(Cl)cccc1Nc1ncccc1C(=O)O	i	?	i	i
CC(C)C[C@H]1CNC(=S)N1C[C@H]1CCCN1C[C@H](Cc1ccccc1)N1C[C@H](Cc2ccc(O)cc2)N(CC2CCCCCC2)C1=S	40µM	i	nt	nt
Cc1ccc(/C=C2/CNC/C(=C\c3ccc(C)cc3)C2=O)cc1	?	nt	i	2µM
Cc1c(O)ccc(-c2n[nH]c(C(=O)O)c2-c2nc3ccccc3s2)c1O	35.5µM	i	i	i
SMILES	12-LOX inh	PLK1 PBD inh	GCN5L2 inh	VDR inh
CC(C)CC(=O)NNC(=S)Nc1ccc(S(N)(=O)=O)cc1	?	24µM	i	i
CC1=C(C)/C(=N/OC(=O)c2cccc([N+](=O)[O-])c2)C=CC1=O	nt	4.2µM	i	i
Cc1ccccc1N1C(=O)CC2(CCCC2)CC1=O	i	i	i	i
CN(C)C(=O)CCSC(SCCC(=O)O)c1cccc(/C=C/c2ccc3ccc(Cl)cc3n2)c1 (stereo not given)	nt	nt	?	35µM
O=C(NCCSCc1cccs1)C1CC1	i	nt	nt	nt
CC(=O)Oc1ccc2c3c(c(=O)oc2c1)CCCC3	i	i	i	i
COc1cccc(-c2c(NC(=O)c3ccc(C)cc3)oc3ccccc3c2=O)c1	i	nt	nt	nt
CCc1ccc(-c2nc(SCc3cc(=O)n4nc(C)sc4n3)n[nH]2)cc1	i	nt	nt	nt
CC(C)(C)C1(C)OC(=O)C(=Cc2ccc(OCC(=O)Nc3ccccc3)cc2)C(=O)O1 (stereo not given)	nt	2.4µM	i	i
O=C(OCC(=O)N(Cc1ccccc1)C1CCS(=O)(=O)C1)c1n[nH]c2ccccc12 (stereo not given)	i	nt	nt	nt
COC(=O)c1cc(Sc2cccc(Cl)c2Cl)ccn1	?	i	i	i
